Measured values: PubChem BioAssay (NCATS)
Unmarked numbers belong to inactive results. Records with an inconclusive call do not appear. A call without a number means that no potency is given here. The source made the active and inactive calls. Unless noted, calls come from the whole dose curve; as a rule, active = well fitted curve in the direction sought with a large enough effect; inconclusive = small, poorly fitted or top-dose-only effect, or another doubt; inactive = no such curve, though single readings can be large; an effect the other way counts as inactive or inconclusive.

Tests used:
[1] = Confirmation and Secondary Assay for Modulators of Hemoglobin Beta Chain Splicing at IVS2 654 locus (AID 910); conditions: HeLa EGFP-654 splicing reporter, GFP fluorescence, 48 h; series mostly up to 46.1 µM;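 note: HeLa cells stably carrying EGFP split by mutant beta-globin IVS2-654 intron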
Summary of the method: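 HeLa cells stably expressing EGFP interrupted by β-globin IVS2-654 intron, seeded overnight in Opti-MEM/2% FCS, then treated 2 days at 37 °C. Restored splicing read as total peak GFP intensity per well by laser scanning cytometry (488 nm excitation, 500–520 nm emission); 500 nM antisense PNA as control.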

[2] = Confirmation and Secondary Assay for Modulators of Hemoglobin Beta Chain Splicing at IVS2 705 locus (AID 930); conditions: HeLa EGFP-705 splicing reporter, GFP fluorescence, 48 h; series mostly up to 46.1 µM;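 note: HeLa cells stably expressing the EGFP-705 splicing reporter; GFP fluorescence per well restored by corrected splicing of the IVS2-705 intron in EGFP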
Summary of the method: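 Read-out: total peak GFP fluorescence per well (488 nm excitation, 500-520 nm emission) by laser-scanning cytometry. Cells: HeLa EGFP-705 splicing reporter, 2 days compound exposure in Optimem/2% FCS.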

[3] = system: Zika virus NS2B-NS3 protease (linked); assay: 384 well plate NINDS AMC confirmatory qHTS for Zika virus inhibitors (AID 1347163); conditions: Recombinant NS2B-NS3 protease, Ac-VKTGKR-AMC fluorescence; series mostly up to 100 µM; note: nearly all actives have a fitted effect of over 50% in size; note: potency is the fitted concentration of half-maximal effect
Summary of the method: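 Linked protease 5/30/60 nM final; cpds up to 1 mM final, ~15 min preinc. Substrate Ac-VKTGKR-AMC 30 microM final. RT, dark, 25 min; FI ex 355/em 460; normalized to no-enzyme/no-inhibitor ctrls.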

[4] = biological target: Cytochrome P450 2C19 (Homo sapiens) (UniProt P33261); assay: qHTS Assay for Inhibitors and Substrates of Cytochrome P450 2C19 (AID 899); conditions: recombinant CYP2C19, luciferin-H EGE luminescence; series mostly up to 57.1 µM; note: nearly all actives have a fitted effect of over 60% in size; note: potency is the fitted concentration of half-maximal effect
Cytochrome P450 2C19 (Homo sapiens), sequence (P33261 whole entry, looked up): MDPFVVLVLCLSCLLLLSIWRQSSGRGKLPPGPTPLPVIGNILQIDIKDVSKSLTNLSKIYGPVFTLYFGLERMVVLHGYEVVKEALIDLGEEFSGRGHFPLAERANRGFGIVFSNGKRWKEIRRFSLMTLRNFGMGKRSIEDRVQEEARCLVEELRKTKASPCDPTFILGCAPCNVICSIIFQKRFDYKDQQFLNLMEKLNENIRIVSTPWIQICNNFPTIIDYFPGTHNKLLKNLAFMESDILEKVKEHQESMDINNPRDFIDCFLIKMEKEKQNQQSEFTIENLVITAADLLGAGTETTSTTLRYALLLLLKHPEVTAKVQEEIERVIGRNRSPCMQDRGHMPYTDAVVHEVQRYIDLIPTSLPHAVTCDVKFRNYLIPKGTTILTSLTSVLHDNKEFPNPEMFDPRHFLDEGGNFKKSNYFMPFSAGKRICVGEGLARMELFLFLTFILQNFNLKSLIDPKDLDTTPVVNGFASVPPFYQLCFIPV
Summary of the method: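 Luminescent read-out of luciferin formed from Luciferin-H EGE (10uM, equal to KM). Enzyme 5nM in 50mM KPO4; compound added, 10 min at 37C, then NADPH regenerating system for 60 min at 37C. Full inhibition defined by 57uM ketoconazole.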

[5] = biological target: Cytochrome P450 3A4 (Homo sapiens) (UniProt P08684); assay: qHTS Assay for Activators of Cytochrome P450 3A4 (AID 885); conditions: recombinant CYP3A4, Luciferin-PPXE luminescence, 60 min; series mostly up to 57.1 µM; note: nearly all actives have a fitted effect of over 65% in size
Cytochrome P450 3A4 (Homo sapiens), sequence (P08684 whole entry, looked up): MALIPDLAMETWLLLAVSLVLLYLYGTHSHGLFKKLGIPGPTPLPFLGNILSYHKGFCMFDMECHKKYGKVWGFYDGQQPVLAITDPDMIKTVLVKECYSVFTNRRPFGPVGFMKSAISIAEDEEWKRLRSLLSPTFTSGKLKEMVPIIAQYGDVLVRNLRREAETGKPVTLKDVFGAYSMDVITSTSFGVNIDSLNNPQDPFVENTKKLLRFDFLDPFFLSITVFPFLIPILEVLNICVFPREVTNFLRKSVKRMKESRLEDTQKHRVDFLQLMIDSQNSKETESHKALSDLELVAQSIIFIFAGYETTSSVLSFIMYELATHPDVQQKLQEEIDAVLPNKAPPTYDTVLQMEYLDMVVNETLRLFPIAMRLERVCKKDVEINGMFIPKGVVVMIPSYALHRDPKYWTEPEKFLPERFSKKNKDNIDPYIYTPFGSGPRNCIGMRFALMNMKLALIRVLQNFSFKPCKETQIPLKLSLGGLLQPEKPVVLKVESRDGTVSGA
Summary of the method: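 Signal was normalized against complete inhibition by 57 uM ketoconazole. The reaction used 20nM CYP3A4 with 25uM Luciferin-PPXE, 10-min compound preincubation and a 60-min NADPH-supported step at RT.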

[6] = Confirmatory qHTS for VERO E6 Cytotoxicity Assay: Counterscreen for SARS-CoV-2 CPE Assay (AID 1508605; calls by dose curve; note: nearly all actives have a fitted effect of over 60% in size; note: potency is the fitted concentration of half-maximal effect); conditions: cell viability luminescence; series mostly up to 20 µM
[7] = biological target: Cytochrome P450 2D6 (Homo sapiens) (UniProt P10635); assay: Cytochrome P450 family 2 subfamily D member 6 (CYP2D6) small molecule antagonists: luciferase biochemical (cell-free) qHTS assay (AID 1645840; active = well fitted curve in the direction sought with a large enough effect in the repeat runs; an effect the other way counts as inactive or inconclusive; note: nearly all actives have a fitted effect of over 55% in size); conditions: P450-Glo CYP2D6 enzyme, luciferin luminescence, 1 h; series mostly up to 57.4 µM
Cytochrome P450 2D6 (Homo sapiens), sequence (P10635 whole entry, looked up): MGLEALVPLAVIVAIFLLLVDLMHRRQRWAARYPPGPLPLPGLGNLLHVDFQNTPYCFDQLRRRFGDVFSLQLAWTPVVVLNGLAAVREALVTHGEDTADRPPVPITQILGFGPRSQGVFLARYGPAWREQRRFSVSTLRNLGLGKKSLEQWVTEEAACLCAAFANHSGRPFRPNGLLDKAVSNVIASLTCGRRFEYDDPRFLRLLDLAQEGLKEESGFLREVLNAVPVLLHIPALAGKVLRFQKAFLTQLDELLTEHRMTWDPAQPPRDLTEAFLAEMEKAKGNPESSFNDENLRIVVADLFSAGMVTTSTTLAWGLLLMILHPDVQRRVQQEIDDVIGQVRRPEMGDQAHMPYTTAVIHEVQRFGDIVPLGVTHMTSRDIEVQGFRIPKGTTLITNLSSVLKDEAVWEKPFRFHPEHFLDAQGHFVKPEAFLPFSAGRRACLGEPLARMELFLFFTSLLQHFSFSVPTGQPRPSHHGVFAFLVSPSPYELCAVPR
Summary of the method: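 P450-Glo luminescent screen: recombinant CYP2D6 enzyme–proluciferin substrate mix preincubated with compound 10 min at room temperature, then NADPH regeneration added for 1 h at room temperature. Detection reagent added for 20 min; luciferin light read as relative luminescence units.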

[8] = Viability counterscreen for antagonist of constitutive androstane receptor (CAR) against the NCATS DSHEA and TCM libraries (AID 1794837); conditions: CAR reporter cell line viability counterscreen, qHTS; series mostly up to 40 µM;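 note: compound exposure lasted 24 h before viability reading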
Summary of the method: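 Cells: HepG2 line carrying CYP2B6 reporter and hCAR, seeded and attached 5 h. Then pin-transferred test substances plus agonist CITCO at 48 uM final; 24 h incubation; fluorogenic viability reagent, 1 h.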

[9] = Viability counterscreen for agonist of constitutive androstane receptor (CAR) against the NCATS DSHEA and TCM libraries (AID 1794838); conditions: HepG2 cell viability counterscreen, CAR agonist assay; series mostly up to 40 µM;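 note: HepG2 cells with CYP2B6 reporter and hCAR plus 0.75 µM PK11195 antagonist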
Summary of the method: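 Cell health was measured as CellTiter-Fluor signal in HepG2-CYP2B6-hCAR cells treated for 24 h with substances alongside the hCAR antagonist PK11195 (0.75 uM final).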

[10] = biological target: Nuclear receptor subfamily 1 group I member 3 (Homo sapiens) (UniProt Q14994); assay: Primary qHTS for agonist of constitutive androstane receptor (CAR) against the NCATS DSHEA and TCM libraries (AID 1794839); conditions: CAR agonist reporter cells, qHTS luminescence; Potency: CAR antagonist co-added at 0.75 µM unless noted; series mostly up to 40 µM; note: potency is the fitted concentration of half-maximal effect;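 for activation: HepG2 cells expressing human CAR with a CYP2B6 reporter plus PK11195 antagonist; luciferase reporter luminescence read with ONE-Glo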
Nuclear receptor subfamily 1 group I member 3 (Homo sapiens), sequence (Q14994 whole entry, looked up): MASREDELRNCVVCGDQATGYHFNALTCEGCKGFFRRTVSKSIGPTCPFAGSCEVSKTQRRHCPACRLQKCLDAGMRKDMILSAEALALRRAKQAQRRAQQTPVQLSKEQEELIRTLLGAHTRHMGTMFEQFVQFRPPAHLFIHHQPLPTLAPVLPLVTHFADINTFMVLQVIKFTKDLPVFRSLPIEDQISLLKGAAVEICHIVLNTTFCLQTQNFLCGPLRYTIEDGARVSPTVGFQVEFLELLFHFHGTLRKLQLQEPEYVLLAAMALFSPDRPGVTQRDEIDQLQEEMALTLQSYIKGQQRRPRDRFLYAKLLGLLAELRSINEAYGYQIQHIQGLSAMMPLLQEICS
Summary of the method: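 qHTS, agonist mode: HepG2-CYP2B6-hCAR, 2,500 cells/well, 5 h attach; cpds + PK11195 0.75 µM final; 24 h, 37 °C, 5% CO2. Readouts: CellTiter-Fluor (405/540 nm), then ONE-Glo luminescence.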

[11] = HepG2 viability counterscreen (readout 2: ATP content) against the NCATS DSHEA and TCM libraries (AID 1794840); conditions: ATP content luminescence; series mostly up to 27.3 µM
Summary of the method: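 Same wells read twice: first fluorescence from cleaved GF-AFC substrate (25 uM final, 30 min, 37C) for live-cell protease, then CellTiter-Glo luminescence after 30 min at room temperature for ATP. HepG2 cells were exposed ~24 h to substances.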

7G8 = assay: qHTS profiling for inhibitors of Plasmodium falciparum proliferation (AID 504749); note: nearly all actives have a fitted effect of over 60% in size; note: potency is the fitted concentration of half-maximal effect; conditions: P. falciparum in erythrocytes, SYBR Green DNA, 72 h; series mostly up to 12.8 µM
Summary of the method: (§1)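 Readout was DNA-dye fluorescence from lysed cultures, ex 485/em 535 nm. Parasitized red cells had grown 72 h with compound; data scaled between 0.29 uM artemisinin and DMSO wells and corrected using vehicle-only plates.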

CP191 = assay: as above; conditions: P. falciparum in erythrocytes, SYBR Green DNA, 72 h; series mostly up to 28.7 µM
Summary of the method: as §1

CP260 = assay: as above; conditions: P. falciparum in erythrocytes, SYBR Green DNA, 72 h; series mostly up to 28.7 µM
Summary of the method: as §1

CP291 = assay: as above; conditions: P. falciparum in erythrocytes, SYBR Green DNA, 72 h; series mostly up to 28.7 µM
Summary of the method: as §1

CP297 = assay: as above; conditions: P. falciparum in erythrocytes, SYBR Green DNA, 72 h; series mostly up to 28.7 µM
Summary of the method: as §1

CP335 = assay: as above; conditions: P. falciparum in erythrocytes, SYBR Green DNA, 72 h; series mostly up to 12.8 µM
Summary of the method: as §1

ICS = assay: as above; conditions: P. falciparum in erythrocytes, SYBR Green DNA, 72 h; series mostly up to 28.7 µM
Summary of the method: as §1

JCK = assay: as above; conditions: P. falciparum in erythrocytes, SYBR Green DNA, 72 h; series mostly up to 28.7 µM
Summary of the method: as §1

[12] = S16 Schwann cell viability assay (CellTiter-Glo assay) (AID 624031); conditions: S16 rat Schwann cells viability, 24 h; series mostly up to 57.5 µM;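 note: cellular ATP luminescence as a viability measure; nearly all actives have a fitted effect of over 70% in size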
Summary of the method: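 Untransfected S16 rat Schwann cells; compound 24 h, 37 °C/5% CO2; CellTiter-Glo ATP luminescence. % activity vs no-cell wells and DMSO controls (0%); concentration-effect curves classed by r2, response magnitude, activity.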

CN(C)C1C(=O)C(C(N)=O)=C(O)[C@@]2(O)C(=O)C3=C(O)c4c(O)ccc(Cl)c4[C@](C)(O)C3CC12 (some centres undefined)
Potency [1]: inactive | Potency [2]: inactive | Potency [3]: 282 µM (active)

CN(C)[C@@H]1C(=O)C(C(N)=O)=C(O)[C@]2(O)C(=O)C3=C(O)c4c(O)cccc4[C@@](C)(O)[C@@H]3C[C@@H]12
Potency [4]: inactive | Potency [3]: inactive

CC(C)(O)/C=C\C(=O)[C@](C)(O)[C@H]1[C@H](O)C[C@]2(C)[C@@H]3CC=C4[C@@H](C=C(O)C(=O)C4(C)C)[C@]3(C)C(=O)C[C@@]12C
activity change, positive = activation [5]: -93.2% [at 11.4 µM]

COC(=O)[C@@]12OC[C@]34[C@H]([C@@H](O)[C@@H]1O)[C@@]1(C)CC(=O)C(O)=C(C)[C@@H]1C[C@H]3OC(=O)[C@H](OC(=O)/C=C(\C)C(C)C)[C@@H]24
Potency [6]: 0.127 µM (active)

CCCCCCC(C)(C)c1cc(O)c2c(c1)OC(C)(C)C1CC=C(CO)C[C@H]21 (some centres undefined)
Potency [6]: inactive

N#CC(O[C@@H]1O[C@H](CO[C@@H]2O[C@H](CO)[C@@H](O)[C@H](O)[C@H]2O)[C@@H](O)[C@H](O)[C@H]1O)c1ccccc1 (some centres undefined)
Potency [7]: inactive | outcome [8]: inactive | outcome [9]: inactive | Potency [10]: inactive | outcome [11]: inactive

C[C@@H](C1CC[C@@]2(O)C3=CC(=O)[C@@H]4C[C@@H](O)[C@@H](O)C[C@]4(C)[C@H]3CC[C@]12C)[C@H](O)CCC(C)(C)O (some centres undefined)
Potency [7]: inactive

C=C(C)[C@@H]1CCC(C)=C[C@H]1c1c(O)cc(CCCCC)cc1O
outcome [8]: inactive | outcome [9]: inactive | Potency [10]: 31.6 µM [setting not given] (active) | outcome [11]: inactive

CCC1/C=C/C=CCC(C)C(O)[C@@](C)(O)C(=O)C(C)C(O)C(C)C(=O)C(C)C(O)C(C)C=CC(=O)O[C@H]2C(C)C(CC1)O[C@]1(CCC(C)C(CC(C)O)O1)C2C (some centres undefined)
Potency [5]: inactive | Potency [1]: inactive | Potency [2]: inactive

CC(C)(O)C1C2OC(=O)C1[C@]1(O)C[C@H]3O[C@]34C(=O)O[C@H]2[C@]14C (some centres undefined) (tested in a mixture with another compound)
Potency (7G8): inactive | Potency (CP191): inactive | Potency (CP260): inactive | Potency (CP291): inactive | Potency (CP297): inactive | Potency (CP335): inactive | Potency (ICS): inactive | Potency (JCK): inactive

Oc1ccc2c3c1O[C@H]1[C@@H](O)CC[C@@]4(O)C(C2)N(CC2CCC2)CCC314 (some centres undefined)
Potency [12]: inactive | Potency (CP191): inactive | Potency (CP260): inactive | Potency (CP291): inactive | Potency (CP297): inactive | Potency (CP335): inactive | Potency (ICS): inactive | Potency (JCK): inactive

CCN(CC)C(=O)N[C@@H]1C[C@@H]2c3cccc4[nH]cc(c34)C[C@H]2N(C)C1
Potency [12]: inactive | Potency (7G8): 4.47 µM (active)

CCCC[N+]1(C)C2CC(OC(=O)C(CO)c3ccccc3)CC1C1OC12 (centres undefined)
Potency [12]: inactive | Potency (7G8): inactive | Potency (CP191): inactive | Potency (CP260): inactive | Potency (CP291): inactive | Potency (CP297): inactive | Potency (CP335): inactive | Potency (ICS): inactive | Potency (JCK): inactive

CC[C@@H](CO)NC(=O)[C@H]1C=C2c3cccc4c3c(cn4C)C[C@H]2N(C)C1
Potency [4]: 0.126 µM (active)
